According to PubChem BioAssay (NCATS):
Inconclusive results are not listed. Activity calls are given as the source filed them. The call rests on the fitted dose curve; in most records, active means well fitted inhibition curve with a large enough effect in the repeat runs; inconclusive means weak or mixed curves; inactive means no such curve, though single readings can be large or run the other way.

molecular target: Cytochrome P450 2C9 (Homo sapiens) (UniProt P11712); assay: Cytochrome P450 family 2 subfamily C member 9 (CYP2C9) small molecule antagonists: luciferase biochemical (cell-free) qHTS assay (AID 1645842); conditions: P450-Glo CYP2C9 enzyme assay, luciferin luminescence; series mostly up to 57.4 µM; further: nearly all actives have a fitted effect of over 55% in size
Summary of the method: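 Luminescence, after 20 min with luciferin detection reagent, reflected CYP2C9 turnover during a 1 h NADPH-driven reaction at 37C. Enzyme-substrate mix contained 0.4% bovine serum albumin and was preincubated with compound 10 min at room temperature.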
Potency means the concentration at half of the fitted maximal effect.

Cytochrome P450 2C9 (Homo sapiens), sequence (P11712 whole entry, looked up): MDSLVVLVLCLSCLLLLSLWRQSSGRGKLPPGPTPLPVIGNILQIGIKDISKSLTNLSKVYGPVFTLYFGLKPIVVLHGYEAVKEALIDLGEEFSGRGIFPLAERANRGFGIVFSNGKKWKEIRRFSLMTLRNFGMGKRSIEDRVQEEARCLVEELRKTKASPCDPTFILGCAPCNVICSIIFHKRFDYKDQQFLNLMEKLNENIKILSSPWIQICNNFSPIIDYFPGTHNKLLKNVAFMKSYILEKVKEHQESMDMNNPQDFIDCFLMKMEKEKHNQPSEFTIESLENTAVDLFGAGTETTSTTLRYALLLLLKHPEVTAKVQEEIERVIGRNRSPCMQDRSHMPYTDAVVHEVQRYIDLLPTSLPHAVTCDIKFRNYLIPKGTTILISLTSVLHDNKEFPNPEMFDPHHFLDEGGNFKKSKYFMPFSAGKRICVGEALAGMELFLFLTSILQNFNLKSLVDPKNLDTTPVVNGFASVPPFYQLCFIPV

Question: For `O=C(OC(C(F)(F)F)C(F)(F)F)N1CCN(Cc2cccc(Oc3ccccc3)c2)CC1`, which Potency is on record?
Answer: 19 µM (active)

Question: With `COc1ccc(-c2ccn(CC[C@](C)(C(=O)NO)S(C)(=O)=O)c(=O)c2)c(F)c1` as the compound, how does the Potency read?
Answer: inactive

Question: `CCOC(=O)c1ccc(NC2CCCCC2)c(N)c1` was tested. Which Potency did it give?
Answer: 5.35 µM (active)

Question: With `COc1cc(Cc2cnc(N)nc2N)c(C(C)C)cc1OC` as the compound, how does the Potency read?
Answer: inactive

Question: How did the Potency turn out when `CC(C)NC(=O)c1ccc(C#Cc2ccncc2)cn1` was run?
Answer: 0.601 µM (active)

Question: Which Potency does the source give for `Cc1nnc(-c2ccc3occ(-c4ccc(S(C)=O)cc4)c3c2)o1` (centres undefined) here?
Answer: 19 µM (active)

Question: Which Potency does the source give for `COc1cccc(Cn2ncc3c4sc(S(C)=O)cc4n(C)c3c2=O)c1` (centres undefined) here?
Answer: 12 µM (active)

Question: For `CCNC(=O)OC1CCN(c2nncc3cc(OC)c(OC)cc23)CC1`, which Potency is on record?
Answer: 15.1 µM (active)

Question: Which Potency does the source give for `CC1(C)CC=C(C#Cc2ccccc2)c2cc(/C=C/c3ccc(C(=O)O)cc3)ccc21` here?
Answer: 19 µM (active)

Question: `COc1ccccc1CN[C@H]1CCCN[C@H]1c1ccccc1` was tested. Which Potency did it give?
Answer: inactive

Question: `NC[C@H]1CCC[C@@H](CNC(=O)[C@@H](Cc2c[nH]c3ccccc23)NC(=O)N2CCC3(C=Cc4ccccc43)CC2)C1` was tested. Which Potency did it give?
Answer: 1.86 µM (active)

Question: Which Potency does the source give for `CC(=O)NCC1CN(c2ccc(-c3ccc(CNCc4cn[nH]n4)cc3)c(F)c2)C(=O)O1` (centres undefined) here?
Answer: 15.1 µM (active)

Question: With `COc1cnc(-c2ccc(Cn3c(CC(C)(C)C(=O)O)c(SC(C)(C)C)c4cc(OC[C@@H]5Cc6ccccc6N5C(C)=O)ccc43)cc2)nc1` as the compound, how does the Potency read?
Answer: 12 µM (active)

Question: `COc1cccc(OC)c1-c1cc(C(=O)N[C@@H](CC(C)C)C(=O)O)nn1-c1ccnc2cc(Cl)ccc12` was tested. Which Potency did it give?
Answer: 16.9 µM (active)
